SMILES strings stand for the structures. Inconclusive results are not listed. Activity calls are given as the source filed them. Calls follow the shape of the dose curve; as a rule, active = well fitted inhibition curve with a large enough effect; inconclusive = small, poorly fitted or top-dose-only effect; inactive = no such curve, though single readings can be large or run the other way.
% is scaled to controls: 0 for no effect and ±100 for the full control effect; potency is read from the fitted curve at half-maximal effect.

This assay is described as follows: Primary qHTS for inhibitors of nuclear receptor binding SET domain protein 2 (NSD2) in an RCH-ACV wild type WT cells (2C) (AID 1645877). Also: nearly all actives have a fitted effect of over 70% in size. To be noted: RCH-ACV (leukaemia line) NSD2 WT (2C) viability, CellTiter-Glo, 72 h; series mostly up to 44.9 µM; activity change, negative = cell killing: at the top concentration. (Quantitative high-throughput screening tests each substance at several concentrations.)
`CC(=O)OC1CC(O)C2(C)C(CC(OC(C)=O)C3(C)C2CCC2(C)C(c4ccoc4)C(=O)C4OC423)C1(C)C` (stereo unspecified): the “activity change, negative = cell killing” value is -23.4% [at 17.3 µM] (inactive).

In the case of `Cc1cn(C[C@H](N)C(=O)O)c(=O)n(Cc2cc(-c3ccccc3)sc2C(=O)O)c1=O`, the compound was called inactive. For `CN1C(=O)c2ccccc2NC(=O)C1Cc1ccccc1` (stereo unspecified), the “activity change, negative = cell killing” value was -18.7% (inactive). Take `C=C1[C@@H]2CC[C@@]3(C)[C@H](c4ccoc4)OC(=O)C[C@]13O[C@H]1CC(=O)C(C)(C)[C@H](C(OC(C)=O)C(=O)OC)[C@]12C` (stereo partly specified): the “activity change, negative = cell killing” value is -14.1% [at 17.3 µM] (inactive).

On to `C/C=C(\C)C(=O)O[C@H]1[C@H](OC(C)=O)[C@]2(CO)[C@H](O)[C@H](O)[C@]3(C)C(=CCC4[C@@]5(C)CC[C@H](O[C@@H]6O[C@H](C(=O)O)[C@@H](O)[C@H](O[C@@H]7OC[C@H](O)[C@H](O[C@@H]8OC[C@H](O)[C@H](O)[C@H]8O)[C@H]7O)[C@H]6O[C@@H]6O[C@H](CO)[C@@H](O)[C@H](O)[C@H]6O)C(C)(C)C5CC[C@]43C)[C@@H]2CC1(C)C` (stereo partly specified), for which the activity change, negative = cell killing is 2.35% [at 9.23 µM] (inactive).

Take `N#CC(OC1OC(COC2OC(CO)C(O)C(O)C2O)C(O)C(O)C1O)c1ccccc1` (stereo unspecified): the “activity change, negative = cell killing” value is -6.39% [at 17.3 µM] (inactive). For `CCc1[nH]c2ccc(OC)cc2c1CCN(C)C`, the “activity change, negative = cell killing” value was -12.4% (inactive). For the compound `C[C@H]1O[C@@H](O[C@H]2C[C@@H](O)[C@]3(CO)C4C(CC[C@]3(O)C2)[C@@]2(O)CC[C@H](C3=CC(=O)OC3)[C@@]2(C)C[C@H]4O)[C@@H](O)[C@@H](O)[C@H]1O` (stereo partly specified), the Potency is 383 nM (active). `COC(=O)C1(C)CCC(=O)C2(C)c3c(O)cc(C(C)C)cc3C(O)C(OC(C)=O)C12` (stereo unspecified): the “activity change, negative = cell killing” value was -6.54% [at 17.3 µM] (inactive). Regarding `COC(=O)N1CCN(C(=O)Cc2ccc(Cl)c(Cl)c2)[C@@H](CN2CCCC2)C1`, the compound was called inactive.

As for `CN(C(=O)Cc1ccccc1)C(CN1CCCC1)c1ccccc1` (stereo unspecified), the “activity change, negative = cell killing” value is -11.1% (inactive). As to `CN1C(=O)c2ccccc2NC(=O)[C@]12O[C@@H]2c1ccccc1`, the “activity change, negative = cell killing” value was -24.8% (inactive). `O=C(N1CCOCC1)N1CCN(c2ccc(Cl)cc2)CC1`: the “activity change, negative = cell killing” value is -10.2% (inactive). Regarding `COC(=O)C12C(=O)C(C)(O)C(=O)C1(C)C(C)=CC1C34CCC(OC3=O)C(C)(CO)C4CCC12C` (stereo unspecified), the “outcome” value is “inactive [at 17.3 µM]”.

Regarding `COC(=O)[C@@]12C(=O)C(C)C(=O)[C@]1(C)C(C)=C[C@H]1[C@]3(C=O)CC[C@H](OC(C)=O)C(C)(C)[C@H]3CC[C@@]12C` (stereo partly specified), the “activity change, negative = cell killing” value is -22.3% [at 17.3 µM] (inactive). Take `OCCCCC#Cc1cncc(OC[C@@H]2CCN2)c1`: the outcome was inactive.

The values above are taken from PubChem BioAssay (NCATS).
